Assay results as given in the supplement of paper PMC9950053.
Where a name gives a salt, the structure may show the parent alone.

Tested on: Danio rerio larvae (5 dpf)
Experiment: habituation (activity change first vs second 5 min of 1-s interval sound, period 17) minus DMSO control (percentage points); higher = larger habituation measure than DMSO larvae
Settings: 10 µM; exposure time: 3 h pre-incubation + 3 h imaging
Experimental: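 Wild-type 5 dpf zebrafish larvae (n=48 per drug, 96-well plates, 28.5 °C) were exposed to Tocris FDA-approved library compounds at 10 µM (0.1% DMSO) for 3 h before and 3 h during imaging. Images were taken every 6 s during visual (moving coloured lines) and acoustic stimuli, and larvae were tracked with the DeepLabCut-based Z-LaP Tracker. Each behavioural measure is the treated-group mean minus the DMSO vehicle control mean (n=844), in percentage points. This mapping covers compounds with 4-character plate codes.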

Structure (SMILES) | habituation
Nc1ncn([C@H]2C[C@H](O)[C@@H](CO)O2)c(=O)n1 [Decitabine] | 7.42
Cc1ccc(N(CC2=NCCN2)c2cccc(O)c2)cc1 [Phentolamine Mesylate] | 8.8
O=C(O)c1cc(/N=N/c2ccc(S(=O)(=O)Nc3ccccn3)cc2)ccc1O [Sulfasalazine] | 1.27
NS(=O)(=O)c1cc(C(=O)O)c(NCc2ccco2)cc1Cl [Furosemide] | 2.23
CC1=Nc2ccc(Cl)cc2S(=O)(=O)N1 [Diazoxide] | 8.87
CC(c1cc2ccccc2s1)N(O)C(N)=O (stereo not given) [Zileuton] | 7.74
Cc1nc(Nc2ncc(C(=O)Nc3c(C)cccc3Cl)s2)cc(N2CCN(CCO)CC2)n1 [Dasatinib] | -0.804
Nc1nc(Cl)nc2c1ncn2[C@@H]1O[C@H](CO)[C@@H](O)[C@@H]1F [Clofarabine] | -1.06
COc1ccc(C[C@@H](C)NC[C@H](O)c2ccc(O)c(NC=O)c2)cc1 [Arformoterol tartrate] | -3.57
CS(=O)(=O)CCNCc1ccc(-c2ccc3ncnc(Nc4ccc(OCc5cccc(F)c5)c(Cl)c4)c3c2)o1 [Lapatinib] | -1.33
CC/C(=C(\c1ccccc1)c1ccc(OCCN(C)C)cc1)c1ccccc1 [Tamoxifen citrate] | -7.1
CCCCC1=NC2(CCCC2)C(=O)N1Cc1ccc(-c2ccccc2-c2nnn[nH]2)cc1 [Irbesartan] | -1.18
CCOc1cc(CC(=O)N[C@@H](CC(C)C)c2ccccc2N2CCCCC2)ccc1C(=O)O [Repaglinide] | -7.53
CN(CCOc1ccc(CC2SC(=O)NC2=O)cc1)c1ccccn1 (stereo not given) [Rosiglitazone] | 2.04
CC(C)n1c(/C=C/C(O)CC(O)CC(=O)O)c(-c2ccc(F)cc2)c2ccccc21 (stereo not given) [Fluvastatin sodium] | 2.02
C=CC(=O)N1CCC[C@@H](n2nc(-c3ccc(Oc4ccccc4)cc3)c3c(N)ncnc32)C1 [Ibrutinib] | -7.32
COC(=O)C1=C(C)NC(C)=C(C(=O)OC(C)C)C1c1cccc2nonc12 (stereo not given) [Isradipine] | -15.1
CCOc1nc2cccc(C(=O)O)c2n1Cc1ccc(-c2ccccc2-c2noc(=O)[nH]2)cc1 [Azilsartan] | 8.15
CC(CCc1ccc(O)cc1)NCCc1ccc(O)c(O)c1 (stereo not given) [Dobutamine hydrochloride] | 3.31
Nc1nc2c(ncn2COCCO)c(=O)[nH]1 [Acyclovir] | 2.18

Structure (SMILES) | habituation
COc1cc(Nc2c(C#N)cnc3cc(OCCCN4CCN(C)CC4)c(OC)cc23)c(Cl)cc1Cl [Bosutinib] | 1.4
CC(C)c1nc(CN(C)C(=O)N[C@H](C(=O)N[C@@H](Cc2ccccc2)C[C@H](O)[C@H](Cc2ccccc2)NC(=O)OCc2cncs2)C(C)C)cs1 [Ritonavir] | -0.524
CN(C)CCC[C@@]1(c2ccc(F)cc2)OCc2cc(C#N)ccc21 [Escitalopram oxalate] | -6.32
COCCCOc1cc(C[C@@H](C[C@H](N)[C@@H](O)C[C@H](C(=O)NCC(C)(C)C(N)=O)C(C)C)C(C)C)ccc1OC [Aliskiren hemifumarate] | 8.44
Cc1ccc(O)c([C@H](CCN(C(C)C)C(C)C)c2ccccc2)c1 [Tolterodine L-tartrate] | -5.86
CC(=O)S[C@@H]1CC2=CC(=O)CC[C@]2(C)[C@H]2CC[C@@]3(C)[C@@H](CC[C@@]34CCC(=O)O4)[C@H]12 [Spironolactone] | 2.5
Nc1ccn([C@@H]2O[C@H](CO)[C@@H](O)C2(F)F)c(=O)n1 [Gemcitabine hydrochloride] | -1.55
CCN(Cc1ccncc1)C(=O)C(CO)c1ccccc1 (stereo not given) [Tropicamide] | 2.39
O=C(Nc1c(Cl)cncc1Cl)c1ccc(OC(F)F)c(OCC2CC2)c1 [Roflumilast] | -2.44
CC(C)[C@H]1CC[C@H](C(=O)N[C@H](Cc2ccccc2)C(=O)O)CC1 [Nateglinide] | -2.04
CC(C)N(CCCCOCC(=O)NS(C)(=O)=O)c1cnc(-c2ccccc2)c(-c2ccccc2)n1 [Selexipag] | -0.762
CC(C)CN(C[C@@H](O)[C@H](Cc1ccccc1)NC(=O)O[C@H]1CO[C@H]2OCC[C@H]21)S(=O)(=O)c1ccc(N)cc1 [Darunavir] | 0.657
CCCN(CCc1cccs1)[C@H]1CCc2c(O)cccc2C1 [Rotigotine hydrochloride] | -11.4
CN1CCC[C@@H]1CCO[C@](C)(c1ccccc1)c1ccc(Cl)cc1 [Clemastine fumarate] | -6.62
Nc1nc2[nH]cc(CCc3ccc(C(=O)N[C@@H](CCC(=O)O)C(=O)O)cc3)c2c(=O)[nH]1 [Pemetrexed] | -1.84
Nc1nc(NC2CC2)c2ncn([C@H]3C=C[C@@H](CO)C3)c2n1 [Abacavir hemisulfate] | 3.13
Cc1cn([C@H]2C=C[C@@H](CO)O2)c(=O)[nH]c1=O [Stavudine] | -0.444
CC(=O)NC[C@H]1CN(c2ccc(N3CCOCC3)c(F)c2)C(=O)O1 [Linezolid] | -3.73
CCOc1ccccc1OCCN[C@H](C)Cc1ccc(OC)c(S(N)(=O)=O)c1 [Tamsulosin hydrochloride] | 1.59
CCC(=O)O[C@]1(C(=O)SCF)[C@H](C)C[C@H]2[C@@H]3C[C@H](F)C4=CC(=O)C=C[C@]4(C)[C@@]3(F)[C@@H](O)C[C@@]21C [Fluticasone propionate] | 2.72
